# Measurements published in PubChem BioAssay (EPA / NIEHS).
# Calls of active or inactive are those of the source. The calls were made as follows: active = hit-call score of the fitted dose curve at least 0.9, where 1 is the maximum; inactive = score below 0.9.
# Columns and labels:
# [1] = read-out: Human Leukocyte Antigen - DR isotype (HLADR), HLA-DRA (gene 3122); assay: BSK_CASM3C_HLADR: BioMAP Diversity Plus: CASM3C Assay for Human Leukocyte Antigen - DR isotype (HLADR) Biomarker Activity (AID 2283043); conditions: primary human coronary artery smooth muscle cells; actives raise or lower the signal;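 also: cell-surface HLA-DR protein level quantified by ELISA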
# [2] = read-out: Macrophage colony-stimulating factor (MCSF), CSF1 (gene 1435); assay: BSK_CASM3C_MCSF: BioMAP Diversity Plus: CASM3C Assay for Macrophage colony-stimulating factor (MCSF) Biomarker Activity (AID 2283044); conditions: primary human coronary artery smooth muscle cells; actives raise or lower the signal;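 also: M-CSF protein amount quantified by ELISA after 24 h exposure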
# [3] = read-out: Low-density lipoprotein receptor (LDLR), LDLR (gene 3949); assay: BSK_CASM3C_LDLR: BioMAP Diversity Plus: CASM3C Assay for Low-density lipoprotein receptor (LDLR) Biomarker Activity (AID 2283045); conditions: primary human coronary artery smooth muscle cells; actives raise or lower the signal;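 also: LDLR protein level on the cell surface quantified by ELISA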
# [4] = read-out: Monocyte Chemoattractant Protein-1 (MCP1), CCL2 (gene 6347); assay: BSK_CASM3C_MCP1: BioMAP Diversity Plus: CASM3C Assay for Monocyte Chemoattractant Protein-1 (MCP1) Biomarker Activity (AID 2283046); conditions: primary human coronary artery smooth muscle cells; actives raise or lower the signal;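 also: MCP-1 level quantified by ELISA 24 h after dosing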
# [5] = BSK_CASM3C_Proliferation: Cell Proliferation Assessment in the BioMAP Diversity Plus: CASM3C Assay (AID 2283047); conditions: primary human coronary artery smooth muscle cells;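 also: sulforhodamine B total protein stain as relative cell number at 560 nm; sub-confluent cells exposed 48 h before staining; fitted both ways against DMSO so gain or loss of cell number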
# [6] = read-out: Monokine induced gamma interferon (MIG), CXCL9 (gene 4283); assay: BSK_CASM3C_MIG: BioMAP Diversity Plus: CASM3C Assay for Monokine induced gamma interferon (MIG) Biomarker Activity (AID 2283048); conditions: primary human coronary artery smooth muscle cells; actives raise or lower the signal;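 also: MIG protein level measured by ELISA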
# [7] = read-out: serum amyloid A (SAA), SAA1 (gene 6288); assay: BSK_CASM3C_SAA: BioMAP Diversity Plus: CASM3C Assay for serum amyloid A (SAA) Biomarker Activity (AID 2283049); conditions: primary human coronary artery smooth muscle cells; actives raise or lower the signal;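 also: SAA protein level quantified by ELISA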
# [8] = BSK_CASM3C_SRB: Viability Assessment in the BioMAP Diversity Plus: CASM3C Assay (AID 2283050); conditions: primary human coronary artery smooth muscle cells;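 also: total protein by SRB staining as cytotoxicity measure in parallel cultures; cells exposed to compound for 24 h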
# [9] = read-out: Thrombomodulin, THBD (gene 7056); assay: BSK_CASM3C_Thrombomodulin: BioMAP Diversity Plus: CASM3C Assay for Thrombomodulin Biomarker Activity (AID 2283051); conditions: primary human coronary artery smooth muscle cells; actives raise or lower the signal;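 also: thrombomodulin protein level measured by ELISA 24 h after dosing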
# [10] = read-out: Tissue Factor, F3 (gene 2152); assay: BSK_CASM3C_TissueFactor: BioMAP Diversity Plus: CASM3C Assay for Tissue Factor Biomarker Activity (AID 2283052); conditions: primary human coronary artery smooth muscle cells; actives raise or lower the signal;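 also: cell surface tissue factor protein level read by ELISA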
# [11] = read-out: Interferon-gamma inducible Protein 10 (IP10), CXCL10 (gene 3627); assay: BSK_hDFCGF_IP10: BioMAP Diversity Plus: hDFCGF Assay for Interferon-gamma inducible Protein 10 (IP10) Biomarker Activity (AID 2283053); conditions: primary human foreskin fibroblasts; actives raise or lower the signal
# In short: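 Cells: human dermal foreskin fibroblasts. Exposure: 24 h post-dosing. Detection: IP-10 ELISA, with values expressed against DMSO controls and fitted in both directions.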
# [12] = read-out: Urokinase-type plasminogen activator receptor (uPAR), PLAUR (gene 5329); assay: BSK_CASM3C_uPAR: BioMAP Diversity Plus: CASM3C Assay for Urokinase-type plasminogen activator receptor (uPAR) Biomarker Activity (AID 2283054); conditions: primary human coronary artery smooth muscle cells; actives raise or lower the signal;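 also: cell-surface uPAR protein level quantified by ELISA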
# [13] = read-out: Vascular cell adhesion molecule 1 (VCAM1), VCAM1 (gene 7412); assay: BSK_CASM3C_VCAM1: BioMAP Diversity Plus: CASM3C Assay for Vascular cell adhesion molecule 1 (VCAM1) Biomarker Activity (AID 2283055); conditions: primary human coronary artery smooth muscle cells; actives raise or lower the signal;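 also: VCAM-1 protein level quantified by ELISA on the cells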
# [14] = read-out: Collagen III, COL3A1 (gene 1281); assay: BSK_hDFCGF_CollagenIII: BioMAP Diversity Plus: hDFCGF Assay for Collagen III Biomarker Activity (AID 2283056); conditions: primary human foreskin fibroblasts; actives raise or lower the signal
# In short: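 ELISA read-out of collagen III from human skin fibroblast cultures sampled 24 h post-dosing. Values were derived by bidirectional fitting relative to the DMSO vehicle control.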
# [15] = read-out: Epidermal growth factor receptor (EGFR), EGFR (gene 1956); assay: BSK_hDFCGF_EGFR: BioMAP Diversity Plus: hDFCGF Assay for Epidermal growth factor receptor (EGFR) Biomarker Activity (AID 2283057); conditions: primary human foreskin fibroblasts; actives raise or lower the signal
# In short: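 Dosing human primary skin fibroblasts, then measuring surface EGFR by ELISA at 24 h, gives the endpoint; gains and losses relative to DMSO were fitted in both directions.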
# [16] = read-out: Interleukin-8 (IL8), CXCL8 (gene 3576); assay: BSK_hDFCGF_IL8: BioMAP Diversity Plus: hDFCGF Assay for Interleukin-8 (IL8) Biomarker Activity (AID 2283058); conditions: primary human foreskin fibroblasts; actives raise or lower the signal
# In short: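 Cells used are human skin primary fibroblasts. Chemical is added, cultures run 24 h, then IL-8 is quantified by ELISA, and gain or loss versus DMSO control is fitted in both directions.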
# [17] = BSK_hDFCGF_Proliferation: Cell Proliferation Assessment in the BioMAP Diversity Plus: hDFCGF Assay (AID 2283059); conditions: primary human foreskin fibroblasts;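 also: curves fitted for both rise and fall of signal versus DMSO baseline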
# In short: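 Primary human foreskin fibroblasts, sub-confluent; […]; 10% TCA fix, 0.1% SRB stain, A560 total protein. Gain/loss fitted bidirectionally vs DMSO control.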
# [18] = read-out: Macrophage colony-stimulating factor (MCSF), CSF1 (gene 1435); assay: BSK_hDFCGF_MCSF: BioMAP Diversity Plus: hDFCGF Assay for Macrophage colony-stimulating factor (MCSF) Biomarker Activity (AID 2283060); conditions: primary human foreskin fibroblasts; actives raise or lower the signal
# In short: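 Primary human foreskin fibroblasts dosed with chemical; 24 h later, M-CSF quantified by ELISA; curves fitted in both directions vs DMSO negative control.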
# [19] = BSK_hDFCGF_SRB: Viability Assessment in the BioMAP Diversity Plus: hDFCGF Assay (AID 2283061); conditions: primary human foreskin fibroblasts;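 also: cells exposed to compound for 24 h before the read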
# In short: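 Readout is SRB absorbance at 560 nm, reflecting total protein in parallel cultures of human foreskin fibroblasts harvested 24 h after chemical dosing. Activity was fitted bidirectionally relative to DMSO.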
# [20] = read-out: TIMP metallopeptidase inhibitor 1 (TIMP1), TIMP1 (gene 7076); assay: BSK_hDFCGF_TIMP1: BioMAP Diversity Plus: hDFCGF Assay for TIMP metallopeptidase inhibitor 1 (TIMP1) Biomarker Activity (AID 2283062); conditions: primary human foreskin fibroblasts; actives raise or lower the signal
# In short: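 Human skin fibroblasts (primary), hDFCGF system; compound exposure 24 h; TIMP-1 by ELISA; bidirectional fit vs DMSO negative control; overt cytotoxicity by SRB in parallel wells.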
structure (smiles),measurement,setting,value
CCC(C)N(C)C(=O)c1cc2ccccc2c(-c2ccccc2Cl)n1 (stereo not given),outcome,[1],inactive
same,outcome,[2],inactive
same,outcome,[3],inactive
same,outcome,[4],inactive
same,outcome,[5],inactive
same,outcome,[6],inactive
same,outcome,[7],inactive
same,outcome,[8],inactive
same,outcome,[9],inactive
same,outcome,[10],inactive
same,outcome,[11],inactive
same,outcome,[12],inactive
same,outcome,[13],inactive
same,outcome,[14],inactive
same,outcome,[15],inactive
same,outcome,[16],inactive
same,outcome,[17],inactive
same,outcome,[18],inactive
same,outcome,[19],inactive
same,outcome,[20],inactive
C/C=C/c1ccc(OC)cc1,outcome,[1],inactive
same,outcome,[2],inactive
same,outcome,[3],inactive
same,outcome,[4],inactive
same,outcome,[5],inactive
same,outcome,[6],inactive
same,outcome,[7],inactive
same,outcome,[8],inactive
same,outcome,[9],inactive
same,outcome,[10],inactive
same,outcome,[11],inactive
same,outcome,[12],inactive
same,outcome,[13],inactive
same,outcome,[14],inactive
same,outcome,[15],inactive
same,outcome,[16],inactive
same,outcome,[17],inactive
same,outcome,[18],inactive
same,outcome,[19],inactive
same,outcome,[20],inactive
O=C1c2c(O)cccc2Cc2cccc(O)c21,outcome,[1],inactive
same,outcome,[2],inactive
same,outcome,[3],inactive
same,outcome,[4],inactive
same,AC50,[5],9.85 µM (active)
same,outcome,[6],inactive
same,outcome,[7],inactive
same,outcome,[8],inactive
same,outcome,[9],inactive
same,outcome,[10],inactive
same,AC50,[11],17.1 µM (active)
same,outcome,[12],inactive
same,outcome,[13],inactive
same,AC50,[14],30.7 µM (active)
same,outcome,[15],inactive
same,outcome,[16],inactive
same,outcome,[17],inactive
same,AC50,[18],17.1 µM (active)
same,AC50,[19],7.76 µM (active)
same,outcome,[20],inactive
NC1CCCCC1,outcome,[1],inactive
same,outcome,[2],inactive
same,outcome,[3],inactive
same,outcome,[4],inactive
same,outcome,[5],inactive
same,outcome,[6],inactive
same,outcome,[7],inactive
same,outcome,[8],inactive
same,outcome,[9],inactive
same,outcome,[10],inactive
same,outcome,[11],inactive
same,outcome,[12],inactive
same,outcome,[13],inactive
same,outcome,[14],inactive
same,outcome,[15],inactive
same,outcome,[16],inactive
same,outcome,[17],inactive
same,outcome,[18],inactive
same,outcome,[19],inactive
same,outcome,[20],inactive
Cc1ccc(C(C)(C)C)c(O)c1,outcome,[1],inactive
same,outcome,[2],inactive
same,outcome,[3],inactive
same,outcome,[4],inactive
same,outcome,[5],inactive
same,outcome,[6],inactive
same,outcome,[7],inactive
same,outcome,[8],inactive
same,outcome,[9],inactive
same,outcome,[10],inactive
same,outcome,[11],inactive
same,outcome,[12],inactive
same,outcome,[13],inactive
same,outcome,[14],inactive
same,outcome,[15],inactive
same,outcome,[16],inactive
same,outcome,[17],inactive
same,outcome,[18],inactive
same,outcome,[19],inactive
same,outcome,[20],inactive
c1ccc2occc2c1,outcome,[1],inactive
same,outcome,[2],inactive
same,outcome,[3],inactive
same,outcome,[4],inactive
same,outcome,[5],inactive
same,outcome,[6],inactive
same,outcome,[7],inactive
same,outcome,[8],inactive
same,outcome,[9],inactive
same,outcome,[10],inactive
same,outcome,[11],inactive
same,outcome,[12],inactive
same,outcome,[13],inactive
same,outcome,[14],inactive
same,outcome,[15],inactive
same,outcome,[16],inactive
same,outcome,[17],inactive
same,outcome,[18],inactive
same,outcome,[19],inactive
same,outcome,[20],inactive
CC(C)c1cccc(C(C)C)c1,outcome,[1],inactive
same,outcome,[2],inactive
same,outcome,[3],inactive
same,outcome,[4],inactive
same,outcome,[5],inactive
same,outcome,[6],inactive
same,outcome,[7],inactive
same,outcome,[8],inactive
same,outcome,[9],inactive
same,outcome,[10],inactive
same,outcome,[11],inactive
same,outcome,[12],inactive
same,outcome,[13],inactive
same,outcome,[14],inactive
same,outcome,[15],inactive
same,outcome,[16],inactive
same,outcome,[17],inactive
same,outcome,[18],inactive
same,outcome,[19],inactive
same,outcome,[20],inactive
